Experiment [1] can be described thus: qHTS assay to identify small molecule agonists of the androgen receptor (AR) signaling pathway in the presence of an antagonist - cell viability counter screen (AID 1259379).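 For activity change, negative = cytotoxicity: MDA-kb2 human breast cancer cells carrying an MMTV luciferase reporter; series mostly up to about 92 µM.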 Note: nearly all actives have a fitted effect of over 25% in size. Note: potency is the fitted concentration of half-maximal effect. The method in brief: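 Viability counter screen: CellTiter-Fluor fluorescence, measured in the same wells as the luciferase read-out. MDA-kb2 cells, 3,000/well, with nilutamide at 3.0uM final and compounds at 15 concentrations, 16 hr at 37C, 0% CO2.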

Experiment [2] can be described thus: qHTS assay to identify small molecule agonists of the estrogen receptor beta (ER-beta) signaling pathway - cell viability counter screen (AID 1259380). Note: nearly all actives have a fitted effect of over 30% in size. Note: potency is the fitted concentration of half-maximal effect. The essentials:
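Luminescence read-out (CellTiter-Glo, 30 min, room temp) taken in the same wells as the beta-lactamase reporter assay; ER-beta-UAS-bla HEK293T cells exposed to DMSO-dissolved compounds for 16 hr at 37C in 2% charcoal-stripped FBS medium.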

The nature of experiment [3]: qHTS assay to identify small molecule antagonists of the estrogen receptor beta (ER-beta) signaling pathway - cell viability counter screen (AID 1259382).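 For activity change, negative = cytotoxicity: HEK293T cells carrying ER-beta-UAS-bla reporter stimulated with estradiol; series mostly up to about 92 µM.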 Note: nearly all actives have a fitted effect of over 55% in size. Note: potency is the fitted concentration of half-maximal effect. The method in brief: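 Luminescent ATP read-out (CellTiter-Glo, 30 min, RT) taken in the same wells as the bla reporter assay. HEK293T ER-beta-UAS-bla cells in 2% charcoal-stripped FBS were exposed to compounds with 1nM E2 for 16 hr at 37C.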

For experiment [4], the target named is Estrogen receptor (Homo sapiens) (UniProt P03372). Briefly: qHTS assay to identify small molecule agonists of the estrogen receptor alpha (ER-alpha) signaling pathway in the presence of an antagonist (AID 1259383; calls by dose curve; note: top concentration of the series differs between compounds; nearly all actives have a fitted effect of over 15% in size). The essentials: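 Luciferase luminescence (ONE-Glo, 30min at room temperature) measured in VM7Luc4E2 cells after 22hr compound exposure at 15 concentrations, with 10.0nM ICI-182,780 final present; cells express endogenous ER-alpha and carry four EREs upstream of luciferase.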
Chain of Estrogen receptor (Homo sapiens) (P03372 whole entry, looked up): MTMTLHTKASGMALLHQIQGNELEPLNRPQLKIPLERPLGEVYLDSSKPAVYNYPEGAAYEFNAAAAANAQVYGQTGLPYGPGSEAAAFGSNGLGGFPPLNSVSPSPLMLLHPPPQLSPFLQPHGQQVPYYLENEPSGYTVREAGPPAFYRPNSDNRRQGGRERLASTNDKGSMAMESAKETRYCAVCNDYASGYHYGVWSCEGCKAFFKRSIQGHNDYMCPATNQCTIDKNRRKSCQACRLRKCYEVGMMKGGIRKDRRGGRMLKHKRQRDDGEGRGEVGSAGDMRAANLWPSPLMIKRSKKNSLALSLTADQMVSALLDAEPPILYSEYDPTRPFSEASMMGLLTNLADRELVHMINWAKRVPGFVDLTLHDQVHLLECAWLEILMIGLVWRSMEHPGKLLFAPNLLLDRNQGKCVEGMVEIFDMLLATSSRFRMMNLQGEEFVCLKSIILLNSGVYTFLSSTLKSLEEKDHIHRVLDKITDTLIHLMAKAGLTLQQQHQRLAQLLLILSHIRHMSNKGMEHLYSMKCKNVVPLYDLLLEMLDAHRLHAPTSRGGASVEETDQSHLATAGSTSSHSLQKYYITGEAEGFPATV

Experiment [5] in a line: qHTS assay to identify small molecule agonists or antagonists of the thyroid stimulating hormone receptor (TSHR) signaling pathway - wild type cell line counter screen (AID 1259384; calls by dose curve; note: potency is the fitted concentration of half-maximal effect). The essentials:
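Counter screen in untransfected Hek293: compounds (15-point titration, triplicate) plus phosphodiesterase inhibitor Ro20-1724 added after 18 h plating; 30 min RT. Intracellular cAMP via competitive d2/cryptate immunoassay, 1 h incubation.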

The target in experiment [6] is Thyrotropin receptor (Homo sapiens) (UniProt P16473). Briefly: qHTS assay to identify small molecule antagonists of the thyroid stimulating hormone receptor (TSHR) signaling pathway (AID 1259385; calls by dose curve; note: nearly all actives have a fitted effect of over 20% in size). The method in brief:
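Antagonist mode: compound-treated TSHR-expressing HEK293 cells were stimulated with 1.5 ng/mL TSH (final) in presence of Ro20-1724 for 30 min at RT. HTRF cAMP detection after 1 h; each compound tested at 15 concentrations, triplicate.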

Experiment [7] in a line: qHTS assay to identify small molecule agonists of the estrogen receptor alpha (ER-alpha) signaling pathway in the presence of an antagonist - cell viability counter screen (AID 1259386).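 Note: series mostly up to about 92 µM; cells exposed to compounds for 22 h at 37 °C before the viability read; nearly all actives have a fitted effect of over 30% in size.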 The essentials:
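Read-out: CellTiter-Fluor fluorescence after 1hr reagent incubation, measured in the same wells as the luciferase readout. VM7Luc4E2 cells were exposed to 15 compound concentrations with 10.0nM ICI-182,780 for 22hr at 37C.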

Experiment [8] concerns the target Estrogen receptor beta (Homo sapiens) (UniProt Q92731). The experiment can be described thus: qHTS assay to identify small molecule antagonists of the estrogen receptor beta (ER-beta) signaling pathway (AID 1259378; active = well fitted inhibition curve with a large enough effect in the signal ratio in the repeat runs, not every such curve was filed as active; the % refers to the signal ratio). The essentials: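 Antagonist mode: compounds added to beta-lactamase reporter HEK293T ER-beta-UAS cells stimulated with E2 (1nM final), 16 hr at 37C. LiveBLAzer B/G FRET substrate, 2 hours room temperature, fluorescence read-out.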

For experiment [9], the target named is Androgen receptor (Homo sapiens) (UniProt P10275). Briefly: qHTS assay to identify small molecule agonists of the androgen receptor (AR) signaling pathway in the presence of an antagonist (AID 1259381; calls by dose curve; note: nearly all actives have a fitted effect of over 15% in size). The essentials: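 Luciferase read-out (ONE-Glo, 30min room temperature) in MDA-kb2 MMTV-reporter cells; agonist mode run in presence of AR antagonist nilutamide, 3.0uM final. Compounds tested as 15-point series, 16hr exposure at 37C, 0% CO2.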
Chain of Androgen receptor (Homo sapiens) (P10275 whole entry, looked up): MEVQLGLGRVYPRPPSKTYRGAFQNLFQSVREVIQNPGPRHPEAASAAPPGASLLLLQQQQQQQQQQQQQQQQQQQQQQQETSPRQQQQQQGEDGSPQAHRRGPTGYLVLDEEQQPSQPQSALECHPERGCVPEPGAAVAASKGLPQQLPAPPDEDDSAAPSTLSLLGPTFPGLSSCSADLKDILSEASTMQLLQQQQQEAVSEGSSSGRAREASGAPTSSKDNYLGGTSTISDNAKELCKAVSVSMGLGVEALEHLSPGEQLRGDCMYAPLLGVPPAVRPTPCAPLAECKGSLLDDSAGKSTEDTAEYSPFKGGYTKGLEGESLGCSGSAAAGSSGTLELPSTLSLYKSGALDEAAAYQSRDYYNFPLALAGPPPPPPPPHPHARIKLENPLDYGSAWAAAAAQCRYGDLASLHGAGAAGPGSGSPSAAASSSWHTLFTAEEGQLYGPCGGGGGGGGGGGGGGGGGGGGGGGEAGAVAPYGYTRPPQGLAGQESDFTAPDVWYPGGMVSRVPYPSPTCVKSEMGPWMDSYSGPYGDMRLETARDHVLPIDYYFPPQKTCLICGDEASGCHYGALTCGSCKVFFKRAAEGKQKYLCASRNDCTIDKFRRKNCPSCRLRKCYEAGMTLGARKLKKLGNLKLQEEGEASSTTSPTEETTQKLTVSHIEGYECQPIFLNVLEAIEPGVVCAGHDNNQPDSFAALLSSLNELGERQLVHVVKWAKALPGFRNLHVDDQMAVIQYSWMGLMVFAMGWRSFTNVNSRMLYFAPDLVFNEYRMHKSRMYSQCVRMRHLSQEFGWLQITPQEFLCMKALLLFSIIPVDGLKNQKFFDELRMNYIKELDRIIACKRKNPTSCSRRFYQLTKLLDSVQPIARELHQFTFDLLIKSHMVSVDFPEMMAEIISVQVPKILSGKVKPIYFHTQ

A number with no mark means an inactive call. Results filed as inconclusive are left out. Activity calls are given as the source filed them. Unless noted, calls come from the whole dose curve; as a rule, active = well fitted curve in the direction sought with a large enough effect in the repeat runs; inconclusive = weak or mixed curves; inactive = no such curve, though single readings can be large; an effect the other way counts as inactive or inconclusive.
% is set by controls: 0 for no effect and ±100 for the full control effect.

Chain of Estrogen receptor beta (Homo sapiens) (Q92731 whole entry, looked up): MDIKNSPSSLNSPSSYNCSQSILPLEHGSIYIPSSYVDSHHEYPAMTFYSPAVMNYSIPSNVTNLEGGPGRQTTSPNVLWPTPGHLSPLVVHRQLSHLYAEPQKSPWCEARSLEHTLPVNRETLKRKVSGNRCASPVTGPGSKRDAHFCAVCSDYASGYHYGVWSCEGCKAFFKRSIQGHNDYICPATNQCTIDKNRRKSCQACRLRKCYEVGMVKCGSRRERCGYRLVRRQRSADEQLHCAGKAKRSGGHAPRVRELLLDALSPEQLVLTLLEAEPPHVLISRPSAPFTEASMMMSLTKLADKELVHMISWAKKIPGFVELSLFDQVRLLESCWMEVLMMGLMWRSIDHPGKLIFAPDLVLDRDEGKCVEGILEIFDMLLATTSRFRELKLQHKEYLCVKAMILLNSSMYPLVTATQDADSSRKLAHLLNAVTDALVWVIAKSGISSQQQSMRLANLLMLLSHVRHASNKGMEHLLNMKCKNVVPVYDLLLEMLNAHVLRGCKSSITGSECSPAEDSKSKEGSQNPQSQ
Chain of Thyrotropin receptor (Homo sapiens) (P16473 whole entry, looked up): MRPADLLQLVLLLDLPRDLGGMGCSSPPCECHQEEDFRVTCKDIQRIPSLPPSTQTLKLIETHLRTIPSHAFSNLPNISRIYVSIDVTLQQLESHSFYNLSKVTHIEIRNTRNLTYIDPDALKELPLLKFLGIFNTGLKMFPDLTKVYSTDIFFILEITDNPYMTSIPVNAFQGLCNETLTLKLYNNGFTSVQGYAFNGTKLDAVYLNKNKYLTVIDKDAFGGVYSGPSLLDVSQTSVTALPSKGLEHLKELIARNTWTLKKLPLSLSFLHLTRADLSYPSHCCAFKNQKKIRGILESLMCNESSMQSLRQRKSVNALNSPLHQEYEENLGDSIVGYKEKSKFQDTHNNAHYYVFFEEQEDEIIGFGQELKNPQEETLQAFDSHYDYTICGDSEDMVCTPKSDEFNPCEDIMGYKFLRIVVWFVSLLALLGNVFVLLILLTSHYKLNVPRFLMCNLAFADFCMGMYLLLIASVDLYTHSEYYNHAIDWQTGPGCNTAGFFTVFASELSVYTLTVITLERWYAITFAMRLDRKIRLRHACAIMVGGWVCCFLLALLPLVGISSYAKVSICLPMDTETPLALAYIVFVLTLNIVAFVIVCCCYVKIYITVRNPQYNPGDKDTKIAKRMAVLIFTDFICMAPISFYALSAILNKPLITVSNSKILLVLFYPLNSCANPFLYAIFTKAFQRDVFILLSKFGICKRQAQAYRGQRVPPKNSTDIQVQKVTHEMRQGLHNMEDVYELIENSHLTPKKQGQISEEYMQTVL

For `CC(C)(C)C1CCCCC1O` (centres undefined), the Potency entry in [1], in experiment [2], in experiment [3], in experiment [4], in [5] and in [6] was “inactive” throughout. Also, the Potency entry in experiment [7] was “inactive”.
`CN1CCC(OC(c2ccccc2)c2ccccc2)CC1`: the Potency entry in experiment [1], in experiment [2], in experiment [3], in experiment [4], in experiment [5] and in experiment [6] was “inactive” throughout. In addition, the Potency entry in [7] is “inactive”.
For `CCOC(=O)C1=NN(c2ccccc2)C(=O)C1`, the Potency result in [1], in experiment [2], in experiment [3], in experiment [4], in experiment [5] and in experiment [6] was “inactive” throughout. Further, the Potency entry in [7] was “inactive”.
Take `CC(=O)O[C@H]1C[C@@H]2CC[C@@H]3[C@H](CC[C@@]4(C)[C@H]3C[C@H]([N+]3(C)CCCCC3)[C@@H]4OC(C)=O)[C@@]2(C)C[C@@H]1N1CCCCC1`: the Potency result in experiment [1], in experiment [2], in experiment [3], in experiment [4], in experiment [5] and in experiment [6] was “inactive” each time. Also, the Potency result in [7] was “inactive”.
For the compound `COCCOCCOCCOCCOC`, the Potency result in experiment [8], in experiment [1], in experiment [9], in experiment [4], in experiment [5] and in [6] was “inactive” throughout. The Potency entry in experiment [7] is “inactive”.
`CCN(CC)CCOc1ccc2c(c1)C(=O)c1cc(OCCN(CC)CC)ccc1-2`: the Potency in experiment [1] was 13.3 µM (active); in [2], 18.8 µM (active); in experiment [3], 18.8 µM (active).
Consider `NC1CCN(c2nc3c(cc2F)c(=O)c(C(=O)O)cn3-c2ccc(F)cc2F)C1` (centres undefined), for which the Potency entry in experiment [1], in experiment [2], in experiment [3], in experiment [4], in [5] and in [6] was “inactive” in each case. Further, the Potency result in experiment [7] was “inactive”.
On to `CNCC[C@@H](Oc1ccccc1C)c1ccccc1`, for which the Potency result in [1], in [9], in [4], in [5] and in experiment [7] was “inactive” in each case. For the same compound, the figures for the Potency in [2] and in experiment [3] were 26.6 µM (active) and 23.7 µM (active), respectively.
Take `CCCCCCc1ccc(N)cc1`: the Potency result in experiment [1], in experiment [9], in [3], in experiment [4], in [5] and in experiment [6] was “inactive” throughout. In experiment [7], the Potency entry was “inactive”. The Potency in experiment [2] is 27.3 µM (active).
In the case of `O=C(O)c1cccc(N(Cc2cccnc2)c2ccc(OC(F)F)c(OC(F)F)c2)c1`, the Potency result in experiment [1], in experiment [9], in experiment [5], in experiment [6] and in experiment [7] was “inactive” each time. Moreover, the Potency in [2] is 48.6 µM (active).
For the compound `CCCCOCCOCCOCCOCCO`, the Potency entry in [8], in experiment [1], in experiment [3], in experiment [4], in [5] and in experiment [6] was “inactive” in each case. Further, the Potency entry in [7] is “inactive”.
Consider `CC(C)(C)C(=O)OCOP(=O)(COCCn1cnc2c(N)ncnc21)OCOC(=O)C(C)(C)C`, for which the Potency entry in [8], in experiment [3], in experiment [5], in [6] and in experiment [7] was “inactive” in each case. In experiment [2], the Potency was 9.44 µM (active).
On to `COc1ccc([C@@H]2Sc3ccccc3N(CCN(C)C)C(=O)[C@@H]2OC(C)=O)cc1`, for which the Potency entry in [1], in [5], in experiment [6] and in experiment [7] was “inactive” in each case. Further, the Potency in experiment [2] was 15 µM (active); in experiment [3], 21.1 µM (active).
For the compound `C1=Cc2ccccc2C1`, the Potency entry in experiment [1], in experiment [2], in [3], in experiment [4] and in experiment [7] was “inactive” throughout.
Turning to `Cn1sccc1=O`, the Potency entry in experiment [1], in [2], in experiment [3], in experiment [4], in experiment [5] and in experiment [7] was “inactive” in each case.
Turning to `C=CC[N+]1([C@H]2C[C@H]3[C@@H]4CC[C@H]5C[C@H](OC(C)=O)[C@@H](N6CCCCC6)C[C@]5(C)[C@H]4CC[C@]3(C)[C@H]2OC(=O)CC)CCCCC1`, the Potency result in experiment [1], in experiment [2], in experiment [3], in experiment [4], in experiment [5] and in experiment [7] was “inactive” in each case.
Take `N#CCCNCCC#N`: the Potency result in [1], in experiment [2], in [3], in experiment [4], in [5] and in experiment [7] was “inactive” each time.
Take `CC(=O)c1c(C)c([N+](=O)[O-])c(C(C)(C)C)c([N+](=O)[O-])c1C`: the Potency result in experiment [1], in experiment [2], in experiment [3], in [5] and in experiment [7] was “inactive” in each case.
For `CCCCC(CC)(CO)CO`, the Potency result in [1], in [2], in experiment [3], in [5], in [6] and in experiment [7] was “inactive” each time.
Consider `COc1cc(C(C)(C)C)c(O)c(C(C)(C)C)c1`, for which the Potency result in experiment [1], in experiment [2], in experiment [3], in experiment [5] and in experiment [7] was “inactive” each time.
`Cc1cc(CC(=O)O)c(C)n1-c1ccc(Cl)cc1`: the Potency entry in [1], in experiment [3], in [5], in experiment [6] and in experiment [7] was “inactive” in each case. The Potency in experiment [2] is 10.6 µM (active).
With `NC[C@H]1O[C@H](O[C@H]2[C@H](O)[C@@H](O[C@H]3O[C@H](CO)[C@@H](O)[C@H](N)[C@H]3O)[C@H](N)C[C@@H]2N)[C@H](O)[C@@H](O)[C@@H]1O`, the activity change, negative = cytotoxicity in experiment [1] is 1.81% [at 8.39 µM]; in [2], 5.67% [at 8.39 µM]; in experiment [3] it was 0.386% [at 8.39 µM]; in experiment [7], -3.74% [at 8.39 µM]. In addition, the cAMP activity change in experiment [5] is 0.52% [at 8.39 µM, active compounds read high].
Turning to `CC(=O)/C=C/C1C(C)=CCCC1(C)C` (centres undefined), the Potency entry in experiment [1], in experiment [2], in experiment [3], in experiment [4] and in [7] was “inactive” throughout.
For `CCCCCCCCN(C)C`, the Potency result in [1], in experiment [2], in experiment [3], in experiment [4], in experiment [5] and in [7] was “inactive” throughout.
Consider `OC(CCN1CCCCC1)(c1ccccc1)C1CCCCC1` (centres undefined), for which the Potency entry in [1], in [2], in experiment [3], in experiment [4], in [5] and in [7] was “inactive” in each case.
In the case of `C=CC(=O)OCCOC(=O)CCC(=O)O`, the Potency entry in experiment [1], in experiment [2], in experiment [3], in experiment [5] and in experiment [7] was “inactive” each time.
Regarding `CC(C)NCC(O)c1cc(O)cc(O)c1` (centres undefined), the Potency result in experiment [1], in experiment [2], in experiment [3] and in [7] was “inactive” each time. Further, the Potency in [5] is 8.1 µM (active).
Take `Cc1ccc(C(N)=O)cc1N`: the Potency result in [1], in [2], in experiment [3], in [4], in experiment [5] and in experiment [6] was “inactive” throughout. The Potency entry in experiment [7] was “inactive”.
